Shown are actives, neighbours in structure and some others; about 3.7% of the full set was active somewhere.
TbPYK inhibitor = qHTS of Trypanosoma Brucei Inhibitors. pyruvate kinase (Trypanosoma brucei), Q57TT1. 410,000 tested, 0.12% active. Potency, µM (titrated, usually from 76.8 µM), hits mostly inhibitors. AID 624173, 2012. TbPYK enzyme, Kinase-Glo Plus ATP luminescence, 45 min; also: nearly all actives have a fitted effect of over 50% in size
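Screened from lowest to highest concentration, compounds were pinned into TbPYK/substrate mixtures, and ADP (130 uM final) was added. Plates sat at room temperature for 45 min prior to Kinase-Glo Plus detection by luminescence.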
FMDV inh = High Throughput Screening for Foot and Mouth Disease Virus Antivirals | FMDV antiviral cell-based qHTS | Potency, µM (highest dose often 57.9 µM), most hits filed as inhibitors | 410,000 tested, 1.2% active; calls by dose curve; tested in HEK293T cells; also: read-out not given here; nearly all actives have a fitted effect of over 45% in size
Sm TGR inh = qHTS Assay for the Inhibitors of Schistosoma Mansoni Peroxiredoxins. Schistosoma mansoni thioredoxin glutathione reductase (TGR), Q962Y6. purified TGR, DTNB reduction, TNB absorbance 405 nm. Potency, µM (doses to about 114 µM), hits mostly inhibitors. 360,000 tested, 3% active; also: nearly all actives have a fitted effect of over 60% in size
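TGR 20 nM + NADPH 100 uM (dispensed conc.), cpd preinc 15 min RT; start with NADPH (500 uM addition) then DTNB (15 mM addition). Kinetic TNB absorbance, 405 nm filter. Four-parameter Hill fit across titration.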
RE007 growth inh = qHTS Assay for Inhibitors of the HIV-1 protein Vpr. 360,000 tested, 0.21% active. S. pombe RE007 Vpr strain, BacTiter-Glo ATP luminescence, 24 h. Potency, µM (top dose mostly 92.2 µM), most hits filed as inhibitors; active = well fitted falling curve with a large enough effect; inconclusive = small, poorly fitted or top-dose-only effect; inactive = no such curve, though single readings can be large or run the other way; also: nearly all actives have a fitted effect of over 50% in size
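Fission yeast strain RE007, carrying one chromosomally integrated HIV-1 vpr copy, was seeded at OD 0.01 in PMG+AL medium with 23 nL pinned compound. After 24 h at 30 °C and 99% humidity, viability was read by BacTiter-Glo luminescence.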
Numbers stand for hits; . = inactive; ? = inconclusive; / = no result shown; [ ] = dose if it differs, or a comment. Unless noted, calls follow the shape of the dose curve; as a rule, active = well fitted curve in the direction sought with a large enough effect; inconclusive = small, poorly fitted or top-dose-only effect, or another doubt; inactive = no such curve, though single readings can be large; an effect the other way counts as inactive or inconclusive.

SMILES	TbPYK inhibitor	FMDV inh	Sm TGR inh	RE007 growth inh
COc1ccc(Cl)cc1NC(=O)c1c(NCc2ccc(C)o2)sc2c1CCCCC2	?	.	3.5µM	/
NC(=O)c1ccsc1NC(=O)c1ccc(S(=O)(=O)N2CCCc3ccccc32)cc1	.	35µM	.	.
COc1ccc(OC)c(C(c2nnnn2Cc2ccco2)N2CCN(C)CC2)c1 (stereo not drawn)	.	.	.	.
O=C(O)c1ccc(-n2c(-c3ccccc3)n[nH]c2=S)cc1	?	.	.	.
O=C(NCCCN1CCCCCC1)c1cc2c(=O)oc3ccccc3c2s1	.	.	50µM	.
N/C(CS(=O)(=O)c1ccccn1)=N\OC(=O)c1ccccc1Cl	.	.	39.8µM	.
CC1=C(C(=O)O)N2C(=O)[C@@H](NC(=O)[C@H](N)C3=CCC=CC3)[C@H]2SC1	.	/	/	/
C#CCN(C[C@@H]1[C@@H](OC(=O)NCCCCCC)[C@@H](OC(=O)NCCCCCC)Cn2c(=O)ccc(=O)n21)S(=O)(=O)c1ccc(C)cc1	.	13µM	/	.
COc1ccc(NC(=O)CC2C(=O)N(c3cccc(OC)c3)C(=O)N2CCc2cccs2)cc1 (stereo not drawn)	.	.	.	/
O=c1[nH]c(/C=C/c2ccccc2Cl)nc2ccccc12	.	.	.	.
CN1CCCN(C(=O)[C@@H]2C[C@@H](Sc3nc4ccccc4[nH]3)CN2Cc2ccc(OC(F)(F)F)cc2)CC1	/	.	/	/
CCCCn1c(C)c(C(=O)OCC)c2c(CN3CCOCC3)c(O)ccc21	.	.	39.8µM	.
O=[N+]([O-])c1ccc(S(=O)(=O)NNC(=S)NCCc2ccccc2)cc1	.	.	1.78µM	.
C(=C\c1ccco1)/C1=NN(c2ccccc2)C(c2ccco2)C1 (stereo not drawn)	.	.	28µM	.
COc1ccc(OCCOc2cccc(C=C3C(=O)NC(=O)NC3=O)c2)cc1	/	/	11µM	/
CC(=O)c1ccc(NC(=S)N2C(C)CCCC2C)cc1 (stereo not drawn)	/	/	35µM	/
O=C(CCCn1c(=O)c2ccccc2n(CC(=O)NCc2ccco2)c1=O)NCc1ccco1	.	.	25µM	.
COc1ccc(CN(C(=O)c2cc3ccccc3oc2=O)C2CCS(=O)(=O)C2)cc1OC (stereo not drawn)	.	.	.	.
CCOC(=O)[C@]12Cc3cc(OC)ccc3[C@H]1N(C(C)C)C(=O)c1cc(OC)ccc12	.	15.8µM	/	.
Fc1ccc(NC(=S)Nc2cccnc2)c(Cl)c1	.	.	18µM	.
CCOc1cc(C(=O)Nc2ccc(C(=O)NCCN(CC)CC)cc2)ccc1OCC(=O)N1CCOCC1	.	.	35.5µM	.
O=C1CSC(=S)N1/N=C/C=C/c1ccccc1	.	.	16µM	.
CCCN(CCC)C(=O)CSc1nnc2cc(C)c3cc(C)cc(C)c3n12	?	.	.	/
CC1(C)c2ccccc2N2CC(=O)NC21/C=C/c1ccco1 (stereo not drawn)	.	.	7.9µM	.
C/C=C(/C)C(=O)Nc1cccc(C2=NOC3(C2)C[C@@H](C(N)=O)N(C(=O)c2ccc(OC)cc2)C3)c1 (stereo partly drawn)	.	.	.	.
SMILES	TbPYK inhibitor	FMDV inh	Sm TGR inh	RE007 growth inh
Cc1cc(-c2ccnc(-n3ncc(C(=O)NCCc4cccnc4)c3C)n2)c(C)s1	/	.	/	/
Cc1ccc(C(C(=O)NC(C)(C)C)N(Cc2ccco2)C(=O)Cn2nnc(-c3cccs3)n2)cc1 (stereo not drawn)	.	.	.	.
CC(=O)c1sc(Nc2cccc(C)c2)nc1C	.	.	/	.
Cc1ccc(C(=O)NC(=S)Nc2ccc(N3CCOCC3)cc2)cc1C	.	.	.	.
COc1ccc(C2C(C(=O)c3ccco3)=C(O)C(=O)N2c2nnc(C)s2)cc1 (stereo not drawn)	.	.	/	.
O=C(Nc1cnn(Cc2ccc(Cl)cc2Cl)c1)c1noc2c1CCc1ccccc1-2	.	.	.	/
CCOc1cc(/C=C2\N=C(C)OC2=O)cc(Br)c1OCC(=O)OC	.	/	25µM	.
O=C(Nc1ccc(-c2nc3ccccc3o2)c(O)c1)c1cc(-n2cnnc2)ccc1Cl	.	13µM	.	.
COc1cccc(C(=O)Nc2nc(-c3ccc(S(=O)(=O)N4CCOCC4)cc3)cs2)c1	.	?	.	.
CCS(=O)(=O)c1cc([N+](=O)[O-])c(Sc2ccccc2NC(C)=O)s1	.	16µM	2.8µM	.
COc1ccc(Cn2ccc3nc(C)c(C(=O)NCc4ccc(SC)cc4)cc3c2=O)cc1	.	.	.	/
Cc1ccc(C)c(N2CCN(C(=O)CCCOc3cc(=O)n(C)c4ccccc34)CC2)c1	.	25µM	.	.
Cc1cc(C(=O)NNC(=S)NCc2ccco2)n(C)n1	.	.	22µM	.
CN1CCN(c2ncc3nc(CCc4ccccc4)c(=O)n(Cc4ccc(F)cc4)c3n2)CC1	.	.	/	/
NS(=O)(=O)c1cccc(NC(=S)NC(=O)c2cccc([N+](=O)[O-])c2)c1	.	.	15.8µM	.
Cc1ncc2c(c1CNC(=O)c1ccc3c(c1)OCO3)CCN(C(=O)c1ccoc1)C2	/	.	/	/
O=C(NCCc1ccccn1)C1CC12CCN(C(=O)c1ccc(F)cc1Cl)CC2 (stereo not drawn)	/	.	/	/
COc1ccc(-c2cc3nc(CCl)[nH]c(=O)c3s2)cc1	.	14µM	.	.
COc1cc(=O)n2c(c1C(=O)N(C)Cc1nonc1C)CCN(Cc1ccc(C)cc1C)CC2	/	.	/	/
Cn1nccc1C(=O)NCC1CCC2(CCN(Cc3cccc4ncccc34)CC2)O1 (stereo not drawn)	/	.	/	/
CCn1c(=O)cc(OCC(=O)NCc2ccco2)c2ccccc21	.	.	?	.
COC(=O)c1c(S(C)(=O)=O)nc(-c2ccccc2)[nH]c1=O	.	.	25µM	.
Cn1c(=O)n(C)c2cc([N+](=O)[O-])c(N3CCN(C(=O)c4cccc(Cl)c4)CC3)cc21	.	35µM	.	.
COc1cc(CN2CCC3(CCC(CNC(=O)c4ccccc4)O3)CC2)cc(OC)c1 (stereo not drawn)	/	.	/	/
CCCCCCn1c(=O)n2n(c1=O)[C@@H]1CN(S(=O)(=O)c3ccc(C)cc3)C[C@]1(O)[C@@H](OC(=O)NCc1ccccc1F)C2	.	.	/	.
SMILES	TbPYK inhibitor	FMDV inh	Sm TGR inh	RE007 growth inh
COc1ccc(C(=O)CSc2nnc(-c3ccoc3C)n2CC2CCCO2)cc1 (stereo not drawn)	.	.	45µM	.
O=C1c2ccccc2NC(c2ccc(-c3ccc(C(F)(F)F)cc3)o2)N1O (stereo not drawn)	.	.	/	/
Cc1cc(Br)ccc1NC(=O)CN1C(=O)C2CC=CCC2C1=O (stereo not drawn)	.	.	13µM	.
COc1ccc(-c2ccc(=O)n(CC(=O)Nc3cc(OC)ccc3OC)n2)cc1	.	.	.	/
Cc1nc(S/C(=C\c2ccc(-c3ccc(C(=O)O)c(Cl)c3)o2)C(=O)O)n[nH]1	?	.	35µM	.
CC1=NN(c2ccc([N+](=O)[O-])cc2)C(=O)/C1=C\N(C)C	.	.	?	6.3µM
NC(CS)C(=O)O (stereo not drawn)	.	/	/	/
O=c1c2oc3ccccc3c2n(Cc2ccccc2F)c(=O)n1Cc1ccccc1	.	.	.	/
O=C(O)C=C(Br)Br	.	.	50µM	.
